Screening results: PubChem BioAssay, The Scripps Research Institute Molecular Screening Center
ADAM10 inh: ADAM10 inhibition, QFRET primary screen; 370,000 tested, 0.62% active; O14672; AID 720582; inhibition, % at 7 µM; recombinant ADAM10, EDANS/DABCYL FRET peptide cleavage, 3 h;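 active means inhibition above a per-campaign cutoff equal to the mean of compounds falling between control-based bounds plus 3 SD, cut at about 20% in these data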;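 further: 0% = DMSO wells while the 100% control is not disclosed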
PLCb3 inh: PLC-beta3 (human) inhibition, primary screen | Q01970 | inhibition, % at 12.2 µM | 370,000 tested, 0.18% active | Purified PLC-beta3, fluorogenic substrate, fluorescence; in the data active means inhibition above about 11%;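 further: 0% = median of compound wells on plate and 100% = full blocker control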
PLCg1 inh: inhibitors of human phospholipase C gamma1 | P19174 | purified PLC-gamma1, fluorogenic substrate, fluorescence | inhibition, % at 12.2 µM | 370,000 tested, 0.84% active
ADAM17 inh: ADAM17 inhibition, QFRET primary screen; P78536; recombinant ADAM17, EDANS/DABCYL FRET peptide cleavage; inhibition, % at 6.95 µM; 370,000 tested, 0.83% active;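 active means inhibition above the mean of compounds lying between control limits plus 3 SD, set per campaign, cut at about 8.5% in these data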;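 further: 0% = DMSO-only wells as the low control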
proKLK7 act: proKLK7 (human) activation, primary screen; purified proKLK7, EDANS-DABCYL substrate fluorescence; 100% is mature enzyme control, 0% vehicle; activation, % at 7 µM; 370,000 tested, 0.9% active;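 active means activation above the mean of all tested compounds plus 3 SD, computed per campaign excluding outliers beyond control limits, cut at about 13% in these data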
PLCgamma1 ctr: PLC-gamma1 inhibition, counter-screen for PLC-beta3 hits; shares compounds with PLCg1 inh; purified PLC-gamma1, fluorogenic substrate, fluorescence; inhibition, % at 12.3 µM; 3,300 tested, 3.1% active
PLCbeta3 conf: human PLC-beta3 inhibition, confirmation; shares compounds with PLCg1 inh; purified PLC-beta3, fluorogenic substrate fluorescence; inhibition, % at 12.3 µM; 3,300 tested, 1% active; AID 743261; in the data active means inhibition above about 11%
Active calls of the source: *; nt = no result shown. Rows were chosen to be rich in hits. Some 2.9% of all compounds tested hit in one or more screens of this group. Unless noted, no stated cut-off is given here; in the data, active means inhibition above about 9.5%; inactive means the rest.

SMILES	ADAM10 inh	PLCb3 inh	PLCg1 inh	ADAM17 inh	proKLK7 act	PLCgamma1 ctr	PLCbeta3 conf
C=C(C)Cn1c(SCC(=O)N/N=C(\C)c2ccc([N+](=O)[O-])cc2)nnc1-c1ccc(Br)cc1	4	11*	10*	2	0	2	3
Cc1nn(-c2ccccc2)c(OC(=O)c2cccs2)c1S(=O)(=O)c1ccccc1	-1	6	14*	-1	0	-1	1
O=C1N(Cc2ccccc2)c2ccccc2C12CCCc1sc(CCc3ccccc3)nc12 (stereo not drawn)	3	3	1	0	0	nt	nt
COc1ccccc1C(=O)NC1CCCCN(Cc2ccc(C)cc2)C1=O (stereo not drawn)	3	1	-1	0	-1	nt	nt
Cc1cc(C)cc(-c2c(C(=O)c3ccc(Br)cc3)[nH]c(N)c2C(=O)NCc2ccc(Cl)cc2)c1	-9	-14	-9	-2	nt	nt	nt
Cc1ccc(NC(=O)Cn2cnc3ccccc32)cc1C	-4	2	-1	-1	0	nt	nt
CC(=O)Nc1ccc(-c2ccnc3c2CC(C)(C(=O)Nc2ccc4c(c2)OCO4)O3)cc1 (stereo not drawn)	-12	1	-3	-1	0	nt	nt
Cc1ccc(C(=O)C2C(c3ccc(-c4ccccc4[N+](=O)[O-])o3)NC(=O)NC2(O)C(F)(F)F)cc1 (stereo not drawn)	7	-2	-3	0	1	nt	nt
CCOC(=O)CCc1c(C)nc2ncnn2c1C	7	2	3	-1	0	nt	nt
Cc1ccc([C@H]2C(C(=O)O)=CCN2S(=O)(=O)c2ccc(C)cc2)cc1	-17	-8	-2	-1	-1	nt	nt
Nc1cc(N)c2c(c1)C(=O)c1ccccc1-2	4	7	9.8*	2	0	-3	3
CN1CCc2ccccc2C1C1CCNCC1 (stereo not drawn)	-2	0	0	-4	-1	nt	nt
Cc1ccc(Nc2nc(=O)c3cccnc3s2)cc1	11	2	11*	8	0	-6	-3
Cc1ccccc1C(=O)NC1CCN(Cc2nnnn2C2CCCC2)CC1	0	3	14*	-2	0	12*	5
O=C(CSc1nc(=O)n(CCN2CCOCC2)c2c1CCCC2)Nc1cccc([N+](=O)[O-])c1	-6	19*	3	-3	0	-3	-2
O=C1/C(=C/c2ccccc2)CCc2ccc(Cl)nc21	-22	-17	-4	-1	-1	nt	nt
CC(=O)N1CCCc2cc(S(=O)(=O)N(C)Cc3ccccc3)ccc21	5	4	9.8*	2	0	-3	4
COc1ccc(C(N)c2csc(Nc3nncc4ccccc34)n2)cc1 (stereo not drawn)	-19	-60	-49	-5	-1	nt	nt
CC(=O)c1ccc(OCC(C)C)c(CC(C(N)=O)C(N)=O)c1	0	12*	7	5	0	-6	1
CCc1ccc(NC(=O)C(=O)NCCN2CCN(S(C)(=O)=O)CC2)cc1	-2	-1	12*	0	0	-4	-1
COc1ccc(C(CNC(=O)c2cc3ccccc3o2)N2CCCC2)cc1 (stereo not drawn)	3	-12	11*	-5	0	-8	-4
CCc1ccccc1N/C(=N\S(=O)(=O)c1ccccc1)C(F)(F)F	3	3	-1	-2	0	nt	nt
Cc1ccc(S(=O)(=O)N(CC(=O)N/N=C/c2cccc(C)c2)c2cccc3cccnc23)cc1	-9	-1	11*	6	0	-3	-1
CCOC(=O)C1=CCN(S(=O)(=O)c2cccc(Cl)c2)C1c1ccc(Cl)c(Cl)c1 (stereo not drawn)	0	-2	-2	2	0	nt	nt
C=CCN(C(=O)[C@@H](C1CC1)[C@@H](O)c1ccc2ccccc2c1)c1ccccc1	5	0	-1	-1	1	nt	nt
SMILES	ADAM10 inh	PLCb3 inh	PLCg1 inh	ADAM17 inh	proKLK7 act	PLCgamma1 ctr	PLCbeta3 conf
O=C(O)CC(C(=O)O)N1C(=O)/C(=C/C=C/c2ccco2)SC1=S (stereo not drawn)	-10	-11	59*	-6	1	52*	-15
O=C1NC(Cc2ccc(O)cc2)c2nc3ccccc3c(=O)n2-c2cc(Cl)ccc21 (stereo not drawn)	-10	1	-2	2	0	nt	nt
C[C@@H]1CN([C@@H](C)CO)C(=O)c2cc(C#CC3CCCCC3)cnc2O[C@@H]1CN(C)S(=O)(=O)c1ccc(F)cc1	3	-1	0	6	0	nt	nt
CCCNC(=O)COC(=O)c1cc(C)nc2ccccc12	-24	-7	-5	-9	-2	nt	nt
Cc1onc(-c2ccccc2Cl)c1C(=O)OCn1nnc2ccccc2c1=O	11	3	11*	8	0	-3	1
CCc1cccc(NC(=O)c2ccc(Cn3nc(C)cc3C)o2)c1	7	4	9.8*	1	1	-6	-1
O=C(O)/C=C/C(=O)NCc1ccccc1	1	6	10*	7	0	-6	-3
CCn1cc(Br)c(C(=O)NCc2ccco2)n1	7	9	10*	5	0	-7	-3
COc1ccccc1N1CC(C(=O)Nc2ccc(N3CCOCC3)cc2)CC1=O (stereo not drawn)	3	2	11*	7	0	-6	-3
COc1cccc(C(c2c(C)[nH]n(-c3ccccc3)c2=O)c2c(C)[nH]n(-c3ccccc3)c2=O)c1O	6	-1	25*	-3	-1	-7	-7
O=C1[C@@H]2[C@H](C(=O)N1C[C@@H](COCc1ccccc1)Oc1cccc3c1S(=O)(=O)N(CCc1ccc(F)cc1)C[C@H](COCc1ccccc1)O3)[C@@H]1C=C[C@H]2C1	-3	-4	1	0	0	nt	nt
CCCOC(=O)c1ccc(OCC(O)CN2CCN(C(=O)c3ccccc3)CC2)cc1 (stereo not drawn)	3	4	3	1	0	nt	nt
CC(=O)c1ccc(NS(=O)(=O)c2ccc([N+](=O)[O-])cc2)cc1	7	17*	7	7	-1	0	0
Cc1cccc(-c2cccc3c4c([nH]c23)[C@@H]2C[C@H](N(C)C(=O)c3ccco3)[C@H]([C@H](C)O)CN2CC4)c1	-29	-152	-119	-9	-1	nt	nt
CC(C)[C@@H](C)/C=C/[C@@H](C)[C@H]1CC[C@@H]2[C@]1(C)CCC1[C@]23C=C[C@]2(C[C@@H](O)CC[C@]12C)N(c1ccc(Br)cn1)O3 (stereo partly drawn)	3	-6	9.9*	3	1	-1	1
CC(C)NC(=O)C1(C)CCN1C/C=C/c1ccccc1 (stereo not drawn)	4	7	12*	5	0	-8	-6
Cc1ccc(Nc2ncccc2C(=O)NCc2cccs2)c(C)c1	10	2	2	3	0	nt	nt
C[C@H](NC(=O)c1nc[nH]c1C(=O)NCC(=O)OCc1ccccc1)C(=O)OCc1ccccc1	12	3	2	6	1	nt	nt
N#CCCSCc1ccc(OCC(=O)O)cc1	10	10	9.9*	2	0	-3	0
COc1ccc(OC)c(NC(=O)CCNS(=O)(=O)c2ccc3c(c2)oc(=O)n3C)c1	7	12*	6	7	0	-3	-2
